Source: PubChem BioAssay (EPA / NIEHS)
Results filed as inconclusive are left out. The source made the active and inactive calls. How the source made its calls, unless noted: active means hit-call score of the fitted dose curve at least 0.9, where 1 is the maximum; inactive means score below 0.9.

Tests used:
[1] = ATG_XTT_Cytotoxicity: Cytotoxicity Assessment in the Attagene TRANS-FACTORIAL HepG2 Assay (AID 2283584; active means hit-call score of the fitted dose curve at least 0.9, where 1 is the maximum;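 on AC50: cells exposed to compound for 24 h before reading; active means loss of viability signal versus DMSO baseline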)
Procedure, shortened: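 Cells: human HepG2, transiently transfected with MRTU reporter constructs. Exposure 24 h. Readout: XTT, cell number. Baseline/neg ctrl DMSO; loss-of-signal scored.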

[2] = read-out: NAD(P)H dehydrogenase [quinone] 1 (NQO1), NQO1 (gene 1728); assay: LTEA_HepaRG_NQO1: Life Technologies and Expression Analysis (LTEA) Assay for NAD(P)H dehydrogenase [quinone] 1 (NQO1) using HepaRG (AID 2283526); settings: mRNA level, 48 h; actives raise or lower the signal
Procedure, shortened: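 Transcript induction or suppression is quantified by qRT-PCR in human HepaRG liver cells dosed for 48 hours. Eight half-log concentrations topping at 100 uM are used, with 0.5% DMSO as vehicle and baseline.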

[3] = read-out: Nuclear factor erythroid 2-related factor 2 (Homo sapiens) (UniProt Q16236); assay: LTEA_HepaRG_NFE2L2: Life Technologies and Expression Analysis (LTEA) Assay for Nuclear factor erythroid 2-related factor 2 (NFE2L2) Transcription Factor using HepaRG (AID 2283527); settings: mRNA level, 48 h; actives raise or lower the signal
Procedure, shortened: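 HepaRG, 48 h dosing, 8-pt half-log series from 100 uM in 0.5% DMSO, duplicates. Read-out: NFE2L2 mRNA by qRT-PCR (ACTB/GAPDH/POLR2A normalization). Bidirectional curve fit vs DMSO baseline.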

[4] = read-out: succinate dehydrogenase complex iron sulfur subunit B (SDHB), SDHB (gene 6390); assay: LTEA_HepaRG_SDHB: Life Technologies and Expression Analysis (LTEA) Assay for succinate dehydrogenase complex iron sulfur subunit B (SDHB) using HepaRG (AID 2283528); settings: mRNA level, 48 h; actives raise or lower the signal
Procedure, shortened: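 SDHB transcript level read by TaqMan qRT-PCR, housekeeping-normalised (ACTB, GAPDH, POLR2A), after 48 h chemical treatment of plated HepaRG cells; eight concentrations top 100 uM, half-log steps, 0.5% DMSO, duplicates; fitted both directions against DMSO.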

[5] = read-out: Signal transducer and activator of transcription 3 (Homo sapiens) (UniProt P40763); assay: LTEA_HepaRG_STAT3: Life Technologies and Expression Analysis (LTEA) Assay for Signal transducer and activator of transcription (STAT3) using HepaRG (AID 2283529); settings: mRNA level, 48 h; actives raise or lower the signal
Procedure, shortened: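 HepaRG, 48 h exposure, 8-pt half-log series (top 100 uM), 0.5% DMSO vehicle, duplicates. Readout: STAT3 transcript by Fluidigm qRT-PCR, housekeeping-normalized; bidirectional fit vs DMSO baseline.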

[6] = read-out: solute carrier (SLCO1B1), SLCO1B1 (gene 10599); assay: LTEA_HepaRG_SLCO1B1: Life Technologies and Expression Analysis (LTEA) Assay for solute carrier (SLCO1B1) using HepaRG (AID 2283530); settings: mRNA level, 48 h; actives raise or lower the signal
Procedure, shortened: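 HepaRG, serum-free induction medium, 48 h dosing, 8-pt half-log from 100 uM, 0.5% DMSO vehicle, duplicates. Readout: SLCO1B1 mRNA, qRT-PCR, ACTB/GAPDH/POLR2A normalization; up or down fit vs DMSO.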

[7] = read-out: sulfotransferase 2A1 (SULT2A1), SULT2A1 (gene 6822); assay: LTEA_HepaRG_SULT2A1: Life Technologies and Expression Analysis (LTEA) Assay for sulfotransferase 2A1 (SULT2A1) using HepaRG (AID 2283531); settings: mRNA level, 48 h; actives raise or lower the signal
Procedure, shortened: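 Transcript levels of SULT2A1, quantified by qRT-PCR and normalized to three housekeeping genes, serve as the readout. Human HepaRG cultures receive test chemicals for 48 h at up to 100 uM in half-log steps, with 0.5% DMSO vehicle.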

[8] = read-out: Transforming Growth Factor (TGFA), TGFA (gene 7039); assay: LTEA_HepaRG_TGFA: Life Technologies and Expression Analysis (LTEA) Assay for Transforming Growth Factor (TGFA) using HepaRG (AID 2283532); settings: mRNA level, 48 h; actives raise or lower the signal
Procedure, shortened: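 qRT-PCR read-out of TGFA transcript, normalized to three housekeeping genes, fitted bidirectionally against 0.5% DMSO baseline. Human HepaRG cultures received chemicals for 48 h at eight half-log concentrations, top 100 uM.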

[9] = read-out: Transforming Growth Factor (TGFB1), TGFB1 (gene 7040); assay: LTEA_HepaRG_TGFB1: Life Technologies and Expression Analysis (LTEA) Assay for Transforming Growth Factor (TGFB1) Transporter using HepaRG (AID 2283533); settings: mRNA level, 48 h; actives raise or lower the signal
Procedure, shortened: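 HepaRG, 48 h post-plating, switched to serum-free induction medium; chemicals 100 uM top, half-log, 8 pts, 0.5% DMSO, dup; 48 h exposure; RNA → Fluidigm TaqMan qRT-PCR; norm ACTB/GAPDH/POLR2A; bidirectional fit vs DMSO.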

[10] = read-out: TIMP1, TIMP1 (gene 7076); assay: LTEA_HepaRG_TIMP1: Life Technologies and Expression Analysis (LTEA) Assay for TIMP1 using HepaRG (AID 2283534); settings: mRNA level, 48 h; actives raise or lower the signal
Procedure, shortened: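 Readout is TIMP1 mRNA level measured by qRT-PCR and normalized to three housekeeping genes. Human HepaRG cells were treated for 48 h in duplicate at eight concentrations up to 100 uM (0.5% DMSO); gain or loss fitted against DMSO.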

[11] = read-out: Tumor necrosis factor receptor 1 (TNFRSF1A), TNFRSF1A (gene 7132); assay: LTEA_HepaRG_TNFRSF1A: Life Technologies and Expression Analysis (LTEA) Assay for Tumor necrosis factor receptor 1 (TNFRSF1A) using HepaRG (AID 2283535); settings: mRNA level, 48 h; actives raise or lower the signal
Procedure, shortened: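 Read-out is TNFRSF1A transcript level by TaqMan qRT-PCR, normalized to three housekeeping genes, scored as gain or loss of signal versus 0.5% DMSO. Human HepaRG cells received test chemicals for 48 h at up to 100 uM (half-log series).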

[12] = read-out: Thyroid Hormone Responsive (THRSP), THRSP (gene 7069); assay: LTEA_HepaRG_THRSP: Life Technologies and Expression Analysis (LTEA) Assay for Thyroid Hormone Responsive (THRSP) using HepaRG (AID 2283536); settings: mRNA level, 48 h; actives raise or lower the signal
Procedure, shortened: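 qRT-PCR read-out (Fluidigm TaqMan), housekeeping-normalized (ACTB/GAPDH/POLR2A). HepaRG, 48 h chemical exposure, 8-pt half-log series from 100 uM in 0.5% DMSO, duplicates. Bidirectional curve fit vs 0.5% DMSO baseline.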

[13] = read-out: Cellular tumor antigen p53 (Homo sapiens) (UniProt P04637); assay: LTEA_HepaRG_TP53: Life Technologies and Expression Analysis (LTEA) Assay for Tumor Protein P53 (TP53) using HepaRG (AID 2283537); settings: mRNA level, 48 h; actives raise or lower the signal
Procedure, shortened: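 TP53 transcript measured by qRT-PCR, normalized to three housekeeping genes, after 48 h treatment of human HepaRG cultures with chemicals from 100 uM downward in half-log steps (0.5% DMSO vehicle, serum-free induction medium). Up- or down-regulation fitted against DMSO.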

[14] = read-out: UDP glucuronosyltransferase (UGT1A1), UGT1A1 (gene 54658); assay: LTEA_HepaRG_UGT1A1: Life Technologies and Expression Analysis (LTEA) Assay for UDP glucuronosyltransferase (UGT1A1) using HepaRG (AID 2283538); settings: mRNA level, 48 h; actives raise or lower the signal
Procedure, shortened: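 Cells are plated, cultured 48 h, switched to serum-free induction medium, then dosed 48 h at eight concentrations (max 100 uM, 0.5% DMSO). RNA is isolated and UGT1A1 expression measured by qRT-PCR; changes versus DMSO are fitted in both directions.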

[15] = read-out: UDP glucuronosyltransferase (UGT1A6), UGT1A6 (gene 54578); assay: LTEA_HepaRG_UGT1A6: Life Technologies and Expression Analysis (LTEA) Assay for UDP glucuronosyltransferase (UGT1A6) using HepaRG (AID 2283539); settings: mRNA level, 48 h; actives raise or lower the signal
Procedure, shortened: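 HepaRG, 48 h post-plating switch to serum-free induction medium; chemical 48 h, 100 uM top, half-log x8, duplicate, 0.5% DMSO. Phenobarbital 1mM induction control. UGT1A6 mRNA by TaqMan qRT-PCR; gain/loss fit vs DMSO.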

[16] = read-out: X-box binding protein 1 (XBP1), XBP1 (gene 7494); assay: LTEA_HepaRG_XBP1: Life Technologies and Expression Analysis (LTEA) Assay for X-box binding protein 1 (XBP1) using HepaRG (AID 2283540); settings: mRNA level, 48 h; actives raise or lower the signal
Procedure, shortened: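 Transcript levels of XBP1, measured by qRT-PCR and normalised to three housekeeping genes, were fitted bidirectionally relative to 0.5% DMSO controls. Human HepaRG cells received eight-point half-log dilutions from 100 uM for 48 h.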

[17] = LTEA_HepaRG_LDH_cytotoxicity: Cytotoxicity Assessment in the Life Technologies and Expression Analysis (LTEA) Assay (AID 2283563; active means hit-call score of the fitted dose curve at least 0.9, where 1 is the maximum)
Procedure, shortened: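 Cells were thawed and plated for 48 h. Medium was then replaced with serum-free induction medium. Chemicals (8 half-log points, maximum 100 uM, 0.5% DMSO) were added in duplicate for 48 h, after which spent medium was assayed for LDH.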

[18] = TOX21_p53_BLA_p2_viability: Viability Assessment in the Tox21 HCT-116 p53 Agonism Beta-lactamase Assay, Phase 2 (AID 2283591; active means hit-call score of the fitted dose curve at least 0.9, where 1 is the maximum;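 further: compound exposure lasted 16 h at 37 °C; actives lower the ATP signal meaning cytotoxicity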)
Procedure, shortened: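 HCT116 p53-bla cells, 4000/well, dosed after 5 h plating (217-fold dilution of DMSO stocks) and incubated 16 h at 37C. Viability taken as cellular ATP by CellTiter-Glo luminescence after 30 min RT; signal loss marks cytotoxicity.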

[19] = target: Cellular tumor antigen p53 (Homo sapiens) (UniProt P04637); assay: TOX21_p53_BLA_p2_ratio: Tox21 HCT-116 p53 Agonism Beta-lactamase Assay, Ratio, Phase 2 (AID 2283592; active means hit-call score of the fitted dose curve at least 0.9, where 1 is the maximum)
Procedure, shortened: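 Plated HCT116 p53-bla cells (4000/well) received compound after 5 h, then 16 h at 37C/5% CO2. CCF4-AM added, 2 h RT. Ratio of 460 to 530 nm emission taken as the p53 reporter signal.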

Measured: AC50

Sequence of Cellular tumor antigen p53 (Homo sapiens) (P04637 whole entry, looked up): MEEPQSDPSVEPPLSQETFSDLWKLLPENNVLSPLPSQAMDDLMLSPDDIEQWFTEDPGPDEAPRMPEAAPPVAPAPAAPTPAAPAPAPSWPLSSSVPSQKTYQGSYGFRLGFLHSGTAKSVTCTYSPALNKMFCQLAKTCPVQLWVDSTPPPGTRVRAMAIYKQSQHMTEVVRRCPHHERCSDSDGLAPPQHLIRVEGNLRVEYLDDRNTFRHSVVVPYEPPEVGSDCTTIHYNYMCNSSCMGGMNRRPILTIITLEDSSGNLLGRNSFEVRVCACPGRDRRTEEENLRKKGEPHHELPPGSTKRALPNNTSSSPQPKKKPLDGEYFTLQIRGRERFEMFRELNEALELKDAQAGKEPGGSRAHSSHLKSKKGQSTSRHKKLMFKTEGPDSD
Sequence of Nuclear factor erythroid 2-related factor 2 (Homo sapiens) (Q16236 whole entry, looked up): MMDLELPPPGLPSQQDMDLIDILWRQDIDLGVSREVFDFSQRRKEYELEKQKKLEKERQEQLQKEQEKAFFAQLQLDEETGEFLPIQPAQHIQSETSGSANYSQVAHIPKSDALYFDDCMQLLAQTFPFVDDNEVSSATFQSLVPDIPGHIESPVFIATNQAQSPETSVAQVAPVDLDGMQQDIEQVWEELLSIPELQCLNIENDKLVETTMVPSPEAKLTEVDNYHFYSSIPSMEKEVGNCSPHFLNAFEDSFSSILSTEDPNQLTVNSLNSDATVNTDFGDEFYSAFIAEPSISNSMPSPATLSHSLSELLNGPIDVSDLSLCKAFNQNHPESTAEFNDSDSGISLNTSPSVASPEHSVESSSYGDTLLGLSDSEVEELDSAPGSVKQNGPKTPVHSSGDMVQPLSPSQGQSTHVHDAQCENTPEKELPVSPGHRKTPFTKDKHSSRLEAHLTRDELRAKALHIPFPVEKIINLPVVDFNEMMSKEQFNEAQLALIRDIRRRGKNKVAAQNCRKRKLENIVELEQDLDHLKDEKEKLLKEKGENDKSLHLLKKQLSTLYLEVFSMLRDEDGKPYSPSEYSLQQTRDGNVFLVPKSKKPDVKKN
Sequence of Signal transducer and activator of transcription 3 (Homo sapiens) (P40763 whole entry, looked up): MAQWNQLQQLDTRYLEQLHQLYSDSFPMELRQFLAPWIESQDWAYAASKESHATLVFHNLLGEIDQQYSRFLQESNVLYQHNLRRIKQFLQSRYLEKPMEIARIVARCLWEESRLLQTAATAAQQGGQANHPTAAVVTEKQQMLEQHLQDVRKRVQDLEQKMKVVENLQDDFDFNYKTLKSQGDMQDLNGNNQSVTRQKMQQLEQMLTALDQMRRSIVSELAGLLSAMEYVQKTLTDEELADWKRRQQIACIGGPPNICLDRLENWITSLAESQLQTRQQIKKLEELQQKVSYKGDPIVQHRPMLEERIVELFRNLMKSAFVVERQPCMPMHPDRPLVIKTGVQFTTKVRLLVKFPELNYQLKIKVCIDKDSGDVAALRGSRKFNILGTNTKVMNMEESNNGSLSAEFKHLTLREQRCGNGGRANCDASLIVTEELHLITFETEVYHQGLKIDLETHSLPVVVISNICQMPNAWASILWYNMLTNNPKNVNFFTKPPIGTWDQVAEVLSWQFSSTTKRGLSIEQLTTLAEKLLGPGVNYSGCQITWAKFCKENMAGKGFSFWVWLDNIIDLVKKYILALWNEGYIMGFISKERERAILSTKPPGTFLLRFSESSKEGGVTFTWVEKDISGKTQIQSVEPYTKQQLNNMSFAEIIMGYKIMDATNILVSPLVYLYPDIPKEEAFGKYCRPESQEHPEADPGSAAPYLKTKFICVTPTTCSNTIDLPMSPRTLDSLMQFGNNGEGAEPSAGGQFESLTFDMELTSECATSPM

CCCCCCCCCCCCCc1ccccc1
inactive: [1]

Nc1ccc(C(=O)O)cc1
not listed: [1]
inactive: all other assays above

CCc1cccc(C)c1N(C(=O)CS(=O)(=O)O)C(C)COC (centres undefined)
inactive: [1]

Cc1ccc([N+](=O)[O-])cc1N
active: [12] 13.3 µM | [14] 50 µM
not listed: [18]
inactive: all other assays above

C=CCOC(=O)c1ccc(C(=O)OCC=C)c(C(=O)OCC=C)c1
inactive: [1]

C=CCCCCCCCCC=O
inactive: [1]

CCC(C)C(=O)OC (centres undefined)
inactive: [1]

O=C1CCCCC1C1CCCCC1 (centres undefined)
inactive: [1]

CCCCCCCC(=O)OCC
inactive: [1]

CCCCCCCCCC[N+](C)(CCCCCCCCCC)CCC[Si](OC)(OC)OC
active: [1] 43.9 µM
